The full ranking holds about 33,000 sequences; the median of “E-score (-0.5 to 0.5)” is about -0.035, and the highest 2% start at about 0.35. The sample as a whole holds a higher share of the highest values than the screen did.
target: T1, Pdr3 (UniProt P33200); test: PBM E-score (8-mer binding enrichment) (E-score (-0.5 to 0.5)); higher = stronger / more preferred TF binding; conditions: protein concentration: 200 nM; construct: GST-full length
T1 sequence: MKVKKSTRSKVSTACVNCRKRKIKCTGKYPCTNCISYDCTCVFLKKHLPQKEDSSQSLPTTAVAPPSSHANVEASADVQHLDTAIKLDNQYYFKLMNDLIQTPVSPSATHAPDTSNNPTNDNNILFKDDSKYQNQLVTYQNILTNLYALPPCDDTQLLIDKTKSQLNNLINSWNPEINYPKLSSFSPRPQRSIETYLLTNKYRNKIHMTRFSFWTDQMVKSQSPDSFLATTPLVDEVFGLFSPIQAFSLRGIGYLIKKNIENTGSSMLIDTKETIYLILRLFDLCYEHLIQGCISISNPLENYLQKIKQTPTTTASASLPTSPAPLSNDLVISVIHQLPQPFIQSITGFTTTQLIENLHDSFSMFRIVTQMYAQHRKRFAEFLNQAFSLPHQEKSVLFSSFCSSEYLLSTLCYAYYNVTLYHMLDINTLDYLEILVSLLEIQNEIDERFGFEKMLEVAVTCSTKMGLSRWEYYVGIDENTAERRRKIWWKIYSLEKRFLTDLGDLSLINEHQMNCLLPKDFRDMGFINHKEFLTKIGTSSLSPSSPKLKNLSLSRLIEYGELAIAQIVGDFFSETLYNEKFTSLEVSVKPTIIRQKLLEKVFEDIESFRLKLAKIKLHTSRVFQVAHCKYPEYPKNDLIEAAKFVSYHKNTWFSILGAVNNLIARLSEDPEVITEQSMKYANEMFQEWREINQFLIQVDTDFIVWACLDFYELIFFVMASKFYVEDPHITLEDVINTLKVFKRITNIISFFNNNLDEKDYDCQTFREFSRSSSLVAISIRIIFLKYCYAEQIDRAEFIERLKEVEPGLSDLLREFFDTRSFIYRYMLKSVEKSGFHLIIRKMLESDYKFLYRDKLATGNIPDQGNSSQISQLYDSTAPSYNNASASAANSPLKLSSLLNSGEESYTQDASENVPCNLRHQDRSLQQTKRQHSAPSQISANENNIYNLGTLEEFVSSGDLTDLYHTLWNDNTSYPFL
In short: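 Detection of bound protein used fluorescent anti-GST, with scans normalised by masliner. The proteins were GST-tagged yeast transcription factors applied at about 100-200 nM to universal all-10-mer Agilent arrays made double-stranded by primer extension. Each ungapped eight-base word, pooled with its reverse complement, was scored with an E-score from the Universal PBM Analysis Suite.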

| Sequence | PBM E-score |
| --- | --- |
| ACTTCCGC | 0.385 |
| CGATCCGA | 0.326 |
| AGCGGGCA | -0.048 |
| ACCCGGCG | 0.276 |
| CTCAAACC | -0.0558 |
| CGCCGGAG | 0.299 |
| ATCCCCGA | 0.303 |
| GCCCTAAA | -0.219 |
| CATCTCCG | 0.377 |
| CAGTTTCC | 0.253 |
| CCCGCGTC | 0.236 |
| GATCCATC | 0.232 |
| ATTGCGAA | -0.0818 |
| CCCCGAAC | 0.129 |
| ACTGGGCG | -0.018 |
| TACGGAAA | 0.402 |
| CGCCGGGA | 0.382 |
| GGCGCCTA | -0.0415 |
| TCCCATCA | -0.209 |
| CCACCGGA | 0.428 |
| ATGCTATA | -0.21 |
| CAGGAAGG | -0.317 |

| Sequence | PBM E-score |
| --- | --- |
| CGGCGGAG | 0.372 |
| ACCTCTTC | -0.0577 |
| CGCCTGCC | -0.0358 |
| CCAACTGC | 0.0661 |
| CAACTAGA | -0.0997 |
| ATAAGCTC | 0.042 |
| CCTTGGCG | -0.0565 |
| AGTCATGG | -0.234 |
| CCACCCGA | 0.216 |
| AGGAACAC | 0.168 |
| CCTCCGGA | 0.416 |
| GTTCCACA | 0.0178 |
| ACCCAGTC | -0.0225 |
| CGTTCCGA | 0.455 |
| TCCATCAA | 0.0544 |
| CTCATTCA | -0.0959 |
| GCAGGGAA | 0.0453 |
| AGGCTACT | -0.167 |
| CCAATTAC | -0.099 |
| ATTCCGAC | 0.413 |
| ACATATCT | 0.0252 |
| GCCGGCGC | 0.372 |

| Sequence | PBM E-score |
| --- | --- |
| CTTCCGTA | 0.379 |
| ATGTTCCC | 0.153 |
| ACCCCGGT | 0.186 |
| AGTTTCCC | 0.0499 |
| GCTACTGA | 0.00622 |
| CCGGCAGA | 0.229 |
| GGGGAACC | -0.157 |
| ACGGGAAG | 0.133 |
| GCGGAATA | 0.398 |
| CCTGGCCA | -0.107 |
| AACCCGGT | 0.258 |
| AAAGTTCC | 0.2 |
| AGACTACT | -0.173 |
| GCGGCCGA | 0.222 |
| AAGCGCTT | 0.21 |
| ACGGCGCC | 0.243 |
| GGGAAGAA | -0.0436 |
| AACGGATG | 0.283 |
| ACGGAAAA | 0.403 |
| CAACCGCC | 0.0754 |
| ACCTTCCT | -0.244 |
| AGAGCTCG | 0.0679 |

| Sequence | PBM E-score |
| --- | --- |
| CGGATCAA | 0.356 |
| ACCGGGAC | 0.318 |
| GTTCCGGA | 0.475 |
| CAGGACCG | -0.0353 |
| AACCTAGA | 0.11 |
| AGGGAACT | 0.0568 |
| ATGGAAGG | -0.197 |
| CCGGGTCC | 0.365 |
| AGATGGAG | -0.127 |
| CGTTAAGA | -0.136 |
| CACCCCGG | 0.236 |
| ACGGGAAC | 0.33 |
| GTCGGACA | 0.218 |
| CGCGGACA | 0.361 |
| CGCACAAA | 0.0204 |
| AGGAACGC | -0.00648 |
| AACCGGAA | 0.435 |
| CCCCTTTC | 0.00738 |
| GAGGCTGA | -0.305 |
| CTACAGCC | -0.129 |
| CTCCCCGC | 0.34 |
| ACGTCGGA | 0.175 |

| Sequence | PBM E-score |
| --- | --- |
| AACCGCCA | -0.0357 |
| CACGCGGA | 0.38 |
| ACGGAATA | 0.445 |
| CCCGGACC | 0.334 |
| TGGATCAA | -0.168 |
| CACTTACG | 0.121 |
| AGCTGCTG | -0.0512 |
| ACCGGAGG | 0.281 |
| CCACATTC | 0.0586 |
| GGACCGGA | 0.382 |
| GTGGAACA | 0.0611 |
| CCCACCCA | 0.073 |
| ACTACGGA | 0.362 |
| CGGGACCG | 0.373 |
| CGACGGAC | 0.342 |
| CTGATAGA | -0.118 |
| AGGAGCCG | 0.0342 |
| TGGGAACA | 0.0839 |
| CCCGGTGC | 0.215 |
| TATTCTAA | 0.0298 |
| GCGCGGCC | 0.219 |
| AGTGTCGA | 0.0406 |
